Laboratory results from PubChem BioAssay (EPA / NIEHS).
Several values for one entry are separate records, joined by “and”; a condition that tells them apart may be missing. Equal values may be shown once. Inconclusive results are not listed. Some structures have more than one record in an assay (separate samples or runs), and their calls can disagree. Activity calls are given as the source filed them. The calls were made as follows, unless noted: active = hit-call score of the fitted dose curve at least 0.9, where 1 is the maximum; inconclusive = response in the unintended direction; inactive = score below 0.9.

read-out: Intercellular Adhesion Molecule 1 (ICAM1), ICAM1 (gene 3383); test: BSK_3C_ICAM1: BioMAP Diversity Plus: 3C Assay for Intercellular Adhesion Molecule 1 (ICAM1) Biomarker Activity (AID 2283003; active = hit-call score of the fitted dose curve at least 0.9, where 1 is the maximum; inactive = score below 0.9); conditions: primary human endothelial cells (HUVEC); actives raise or lower the signal
Outline: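 ELISA read-out of ICAM-1; HUVEC (primary human), 3C system, 24 h post-dosing; bidirectional fit vs DMSO baseline.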

SMILES	outcome	AC50
Nc1ccc(-c2ccc(N)c(N)c2)cc1N	inactive	–
O=c1[nH]c(Cl)c(Cl)cc1Cl	inactive	–
O=C(O)CCCc1ccc(N(CCCl)CCCl)cc1	inactive	20 µM (active)
COC(C)(C)CCC[C@H](C)C/C=C/C(C)=C/C(=O)OC(C)C	–	30.4 µM (active)
O=P1(NCCCl)OCCCN1CCCl (stereo not given)	inactive	–
O=S(=O)(c1ccccc1)c1ccccc1	inactive	–
Clc1ccc(-c2ccccc2)cc1	inactive	–
Oc1cc(Cl)ccc1Cl	inactive	–

biological target: human Retinoic Acid Receptor beta (RARb), RARB (gene 5915) (UniProt P10826); test: ATG_RARb_TRANS: Attagene TRANS-FACTORIAL HepG2 Assay for human Retinoic Acid Receptor beta (AID 2283004); conditions: not given
Outline: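 HepG2 cells transiently transfected with multiplexed GAL4-UAS reporter units expressing chimeric NR–Gal4 fusions; 24 h compound exposure. Reporter mRNA quantified by RT-PCR, 6-FAM labelling, HpaI digestion and capillary electrophoresis; gain-of-signal fitted against DMSO baseline.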

Chain of human Retinoic Acid Receptor beta (RARb), RARB (gene 5915) (P10826 whole entry, looked up, the tested form may be a part): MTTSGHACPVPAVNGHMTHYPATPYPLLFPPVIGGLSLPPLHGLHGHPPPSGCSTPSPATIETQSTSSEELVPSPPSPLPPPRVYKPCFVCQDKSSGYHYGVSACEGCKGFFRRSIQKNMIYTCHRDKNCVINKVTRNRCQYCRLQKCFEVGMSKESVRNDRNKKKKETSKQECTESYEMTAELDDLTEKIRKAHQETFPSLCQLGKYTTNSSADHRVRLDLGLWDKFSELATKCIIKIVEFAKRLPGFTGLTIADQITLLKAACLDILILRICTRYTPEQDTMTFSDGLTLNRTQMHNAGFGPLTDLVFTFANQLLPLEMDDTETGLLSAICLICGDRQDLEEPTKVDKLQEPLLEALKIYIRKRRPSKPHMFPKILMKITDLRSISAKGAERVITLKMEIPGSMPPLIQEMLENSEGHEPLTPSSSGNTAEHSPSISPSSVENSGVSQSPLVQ

SMILES	outcome
Nc1c(Cl)c(Cl)c(Cl)c(Cl)c1Cl	inactive
COC(=O)c1ccccc1S(=O)(=O)NC(=O)Nc1nc(C)cc(C)n1	inactive
Nc1ccccc1C(=O)OCCc1ccccc1	inactive
CCc1cccc(C)c1N(C(=O)CCl)[C@@H](C)COC	inactive
CC1CCCC1.[C-]#[O+].[C-]#[O+].[C-]#[O+].[Mn]	inactive
Oc1cc(Cl)ccc1Cl	inactive

biological target: Retinoic acid receptor alpha (Homo sapiens) (UniProt P10276); test: ATG_RARa_TRANS: Attagene TRANS-FACTORIAL HepG2 Assay for human Retinoic Acid Receptor alpha (RARa) (AID 2283005); conditions: not given
Outline: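 Reporter transcripts, measured by RT-PCR with fluorescent labeling and capillary electrophoresis after 24 h dosing, reflect activity of an exogenous human RARa–GAL4 fusion in transiently transfected HepG2. Fitted for increase relative to DMSO.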

Chain of Retinoic acid receptor alpha (Homo sapiens) (P10276 whole entry, looked up, the tested form may be a part): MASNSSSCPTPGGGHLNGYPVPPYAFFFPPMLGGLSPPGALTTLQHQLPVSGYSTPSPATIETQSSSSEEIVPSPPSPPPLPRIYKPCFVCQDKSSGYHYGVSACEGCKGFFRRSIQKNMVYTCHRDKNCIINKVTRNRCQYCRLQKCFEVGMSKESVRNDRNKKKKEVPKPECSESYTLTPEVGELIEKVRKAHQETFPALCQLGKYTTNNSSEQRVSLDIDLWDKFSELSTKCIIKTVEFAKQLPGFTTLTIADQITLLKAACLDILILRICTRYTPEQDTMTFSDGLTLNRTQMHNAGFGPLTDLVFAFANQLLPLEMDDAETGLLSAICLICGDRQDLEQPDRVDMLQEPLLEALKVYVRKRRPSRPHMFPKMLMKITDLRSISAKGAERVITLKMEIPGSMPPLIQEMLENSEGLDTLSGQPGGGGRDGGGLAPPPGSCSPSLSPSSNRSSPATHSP

SMILES	outcome
Nc1ccc(-c2ccc(N)c(N)c2)cc1N	inactive
Nc1c(Cl)c(Cl)c(Cl)c(Cl)c1Cl	inactive
Nc1ccccc1C(=O)OCCc1ccccc1	inactive
O=P1(NCCCl)OCCCN1CCCl (stereo not given)	inactive
O=S(=O)(c1ccccc1)c1ccccc1	inactive

read-out: not listed separately; test: BSK_3C_Proliferation: Cell Proliferation Assessment in the BioMAP Diversity Plus: 3C Assay (AID 2283006; active = hit-call score of the fitted dose curve at least 0.9, where 1 is the maximum; inactive = score below 0.9;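 as to AC50: potency may reflect either rise or fall in cell number versus DMSO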); conditions: primary human endothelial cells (HUVEC)
Outline: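 HUVEC, sub-confluent; 48 h chemical exposure; 10% TCA fix, 0.1% SRB stain, A560 total protein. Gain or loss of signal fitted both directions vs DMSO control.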

SMILES	outcome	AC50
Nc1ccc(-c2ccc(N)c(N)c2)cc1N	inactive	–
O=c1[nH]c(Cl)c(Cl)cc1Cl	inactive	–
O=C(O)CCCc1ccc(N(CCCl)CCCl)cc1	–	12.1 µM (active) and 6.56 µM (active)
COC(C)(C)CCC[C@H](C)C/C=C/C(C)=C/C(=O)OC(C)C	–	26 µM (active)
O=P1(NCCCl)OCCCN1CCCl (stereo not given)	inactive	–
O=S(=O)(c1ccccc1)c1ccccc1	inactive	–
Clc1ccc(-c2ccccc2)cc1	inactive	–
Oc1cc(Cl)ccc1Cl	inactive	–

biological target: Peroxisome proliferator-activated receptor gamma (Homo sapiens) (UniProt P37231); test: ATG_PPARg_TRANS: Attagene TRANS-FACTORIAL HepG2 Assay for human Peroxisome Proliferator-activated Receptor-gamma (PPARg) (AID 2283007); conditions: not given
Outline: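 Gain-of-signal endpoint relative to DMSO, derived from reporter mRNA levels quantified by RT-PCR and capillary electrophoresis. Cells were HepG2 transiently expressing a chimeric NR-Gal4 construct with GAL4-UAS reporters, exposed to chemicals for 24 h.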

Chain of Peroxisome proliferator-activated receptor gamma (Homo sapiens) (P37231 whole entry, looked up, the tested form may be a part): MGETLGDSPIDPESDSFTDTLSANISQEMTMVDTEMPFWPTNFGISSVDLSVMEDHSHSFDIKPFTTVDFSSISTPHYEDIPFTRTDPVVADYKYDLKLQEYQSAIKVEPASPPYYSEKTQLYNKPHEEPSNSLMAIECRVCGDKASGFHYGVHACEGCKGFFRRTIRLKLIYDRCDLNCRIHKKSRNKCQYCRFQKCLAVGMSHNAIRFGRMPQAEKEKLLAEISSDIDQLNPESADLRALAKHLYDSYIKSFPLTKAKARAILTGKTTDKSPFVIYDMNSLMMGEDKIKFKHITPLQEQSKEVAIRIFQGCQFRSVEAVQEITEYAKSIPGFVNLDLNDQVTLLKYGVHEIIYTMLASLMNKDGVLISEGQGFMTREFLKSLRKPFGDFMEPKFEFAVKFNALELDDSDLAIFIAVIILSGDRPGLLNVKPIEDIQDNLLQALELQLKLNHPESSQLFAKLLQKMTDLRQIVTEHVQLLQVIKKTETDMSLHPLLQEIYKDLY

SMILES	outcome	AC50
Nc1ccc(-c2ccc(N)c(N)c2)cc1N	inactive	–
CCOP(O)OCC	inactive	–
O=c1[nH]c(Cl)c(Cl)cc1Cl	–	14.2 µM (active)
CCC(C)c1cc(C(C)(C)C)cc(-n2nc3ccccc3n2)c1O (stereo not given)	inactive	–
[CH3][Sn]([Cl])([Cl])[Cl]	inactive	–
Nc1c(Cl)c(Cl)c(Cl)c(Cl)c1Cl	inactive	–
COC(=O)c1ccccc1S(=O)(=O)NC(=O)Nc1nc(C)cc(C)n1	inactive	–
Nc1ccccc1C(=O)OCCc1ccccc1	–	24.9 µM (active)
N#Cc1cccc(C#N)c1	inactive	–
COC(C)(C)CCC[C@H](C)C/C=C/C(C)=C/C(=O)OC(C)C	–	7.82 µM (active)
[CH3][Sn]([CH3])([Cl])[Cl]	inactive	–
CCc1cccc(C)c1N(C(=O)CCl)[C@@H](C)COC	–	27 µM (active)
O=P1(NCCCl)OCCCN1CCCl (stereo not given)	inactive	–
CC(Cc1ccc(C(C)(C)C)cc1)CN1C[C@@H](C)O[C@@H](C)C1 (stereo not given in full)	–	21.7 µM (active)
O=C(O)c1cc[c]([Hg][Cl])cc1	–	44.6 µM (active)
O=S(=O)(c1ccccc1)c1ccccc1	inactive	–

SMILES	outcome	AC50
Clc1ccc(-c2ccccc2)cc1	inactive	–
CN(C)C(=O)C(c1ccccc1)c1ccccc1	inactive	–
C=CCc1ccc(OC(=O)Cc2ccccc2)c(OC)c1	–	19 µM (active)
O=P(O)(Oc1ccccc1)Oc1ccccc1	inactive	–
O=C(O)COc1ccccc1	inactive	–
[Cl][Sb]([Cl])[Cl]	inactive	–
Cc1ccc(N(SC(F)(Cl)Cl)S(=O)(=O)N(C)C)cc1	inactive	–
CC1(C)CC(=O)CC(C)(C)N1[O]	inactive	–
SCc1ccco1	–	27.9 µM (active)
O=CNC(N1CCN(C(NC=O)C(Cl)(Cl)Cl)CC1)C(Cl)(Cl)Cl (stereo not given)	inactive	–
Oc1cc(Cl)ccc1Cl	inactive	–
O=[N+]([O-])c1cc(C(F)(F)F)c(Cl)c([N+](=O)[O-])c1Cl	–	8.34 µM (active)
C[C@]12CCC(=O)C(O)=C1CC[C@@H]1[C@@H]2CC[C@]2(C)C(=O)CC[C@@H]12	inactive	–
CSc1nc(N=[N+]=[N-])nc(NC(C)C)n1	–	15.4 µM (active)
O=[N+]([O-])O.O=[N+]([O-])O.[Cd]	inactive	–

biological target: Nuclear receptor subfamily 1 group I member 2 (Homo sapiens) (UniProt O75469); test: ATG_PXR_TRANS: Attagene TRANS-FACTORIAL HepG2 Assay for human Pregnane X Receptor (PXR) (AID 2283008); conditions: not given
Outline: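 Transactivation by exogenous PXR–GAL4 fusion measured as reporter transcript induction after 24 h compound treatment of transfected human HepG2 cells. Read-out via RT-PCR and capillary electrophoresis of labelled fragments, fitted upward relative to DMSO.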

Chain of Nuclear receptor subfamily 1 group I member 2 (Homo sapiens) (O75469 whole entry, looked up, the tested form may be a part): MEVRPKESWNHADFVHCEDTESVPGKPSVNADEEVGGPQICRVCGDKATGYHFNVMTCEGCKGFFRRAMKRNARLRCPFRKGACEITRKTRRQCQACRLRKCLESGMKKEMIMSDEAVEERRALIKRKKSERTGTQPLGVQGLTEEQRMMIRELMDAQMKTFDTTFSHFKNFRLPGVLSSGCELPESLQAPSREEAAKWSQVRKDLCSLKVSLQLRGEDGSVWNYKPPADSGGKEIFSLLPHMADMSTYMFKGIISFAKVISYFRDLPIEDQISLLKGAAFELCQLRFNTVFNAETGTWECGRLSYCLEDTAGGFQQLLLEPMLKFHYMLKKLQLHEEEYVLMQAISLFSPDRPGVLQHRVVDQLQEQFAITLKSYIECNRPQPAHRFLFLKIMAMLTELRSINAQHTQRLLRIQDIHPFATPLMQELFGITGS

SMILES	outcome	AC50
O=c1[nH]c(Cl)c(Cl)cc1Cl	inactive	–
CCC(C)c1cc(C(C)(C)C)cc(-n2nc3ccccc3n2)c1O (stereo not given)	inactive	–
[CH3][Sn]([Cl])([Cl])[Cl]	inactive	–
Nc1c(Cl)c(Cl)c(Cl)c(Cl)c1Cl	–	13.3 µM (active)
COC(=O)c1ccccc1S(=O)(=O)NC(=O)Nc1nc(C)cc(C)n1	inactive	–
Nc1ccccc1C(=O)OCCc1ccccc1	–	19.2 µM (active)
N#Cc1cccc(C#N)c1	inactive	–
O=C(O)CCCc1ccc(N(CCCl)CCCl)cc1	inactive	–
Nc1cc(Cl)cc(Cl)c1	inactive	–
COc1ncc(F)c2nc(S(=O)(=O)Nc3c(F)cccc3F)nn12	inactive	–
COC(C)(C)CCC[C@H](C)C/C=C/C(C)=C/C(=O)OC(C)C	–	16.3 µM (active)
[CH3][Sn]([CH3])([Cl])[Cl]	inactive	–
CCc1cccc(C)c1N(C(=O)CCl)[C@@H](C)COC	–	0.18 µM (active)
O=P1(NCCCl)OCCCN1CCCl (stereo not given)	inactive	–
CC(Cc1ccc(C(C)(C)C)cc1)CN1C[C@@H](C)O[C@@H](C)C1 (stereo not given in full)	–	4.52 µM (active)
O=S(=O)(c1ccccc1)c1ccccc1	–	10.3 µM (active)

SMILES	outcome	AC50
Clc1ccc(-c2ccccc2)cc1	inactive	–
CN(C)C(=O)C(c1ccccc1)c1ccccc1	–	4.18 µM (active)
C=CCc1ccc(OC(=O)Cc2ccccc2)c(OC)c1	–	11.8 µM (active)
O=P(O)(Oc1ccccc1)Oc1ccccc1	inactive	–
CC1CCCC1.[C-]#[O+].[C-]#[O+].[C-]#[O+].[Mn]	inactive	–
O=C(O)COc1ccccc1	inactive	–
CCC(=O)c1ccc(Cl)cc1	inactive	–
Cc1ccc(N(SC(F)(Cl)Cl)S(=O)(=O)N(C)C)cc1	inactive	–
CC1(C)CC(=O)CC(C)(C)N1[O]	inactive	–
SCc1ccco1	inactive	–
O=CNC(N1CCN(C(NC=O)C(Cl)(Cl)Cl)CC1)C(Cl)(Cl)Cl (stereo not given)	–	6.57 µM (active)
Oc1cc(Cl)ccc1Cl	inactive	–
O=[N+]([O-])c1cc(C(F)(F)F)c(Cl)c([N+](=O)[O-])c1Cl	inactive	–
C[C@]12CCC(=O)C(O)=C1CC[C@@H]1[C@@H]2CC[C@]2(C)C(=O)CC[C@@H]12	inactive	–
CSc1nc(N=[N+]=[N-])nc(NC(C)C)n1	–	14 µM (active)
